# According to PubChem BioAssay (NCATS):
# Inconclusive results are not listed. Entries that show only a call come without a potency. Activity calls are given as the source filed them. Unless noted, calls come from the whole dose curve.
# Tests used:
# [1] = qHTS for Inhibitors of the Functional Ribonucleoprotein Complex (vRNP) of Lassa (LASV) Arenavirus: LASV Primary Screen - GLuc reporter signal (AID 1347082; calls by dose curve; tested in HEK293 reporter line; note: nearly all actives have a fitted effect of over 60% in size; note: potency is the fitted concentration of half-maximal effect)
# [2] = qHTS for Inhibitors of the Functional Ribonucleoprotein Complex (vRNP) of Lassa (LASV) Arenavirus: Viability assay - alamar blue signal for LASV Primary Screen (AID 1347083; calls by dose curve; tested in HEK293 reporter line; note: nearly all actives have a fitted effect of over 80% in size; note: potency is the fitted concentration of half-maximal effect)
# [3] = qHTS for Inhibitors of the Functional Ribonucleoprotein Complex (vRNP) of Lymphocytic Choriomeningitis Arenaviruses (LCMV): Viability assay - alamar blue signal for LCMV Primary Screen (AID 1347085; calls by dose curve; tested in HEK293 reporter line; note: nearly all actives have a fitted effect of over 80% in size; note: potency is the fitted concentration of half-maximal effect)
# [4] = target: Nucleoprotein (Lymphocytic choriomeningitis virus (strain Armstrong)) (UniProt P09992); experiment: qHTS for Inhibitors of the Functional Ribonucleoprotein Complex (vRNP) of Lymphocytic Choriomeningitis Arenaviruses (LCMV): LCMV Primary Screen - GLuc reporter signal (AID 1347086); note: nearly all actives have a fitted effect of over 70% in size; note: potency is the fitted concentration of half-maximal effect
# Sequence of Nucleoprotein (Lymphocytic choriomeningitis virus (strain Armstrong)) (P09992 whole entry, looked up): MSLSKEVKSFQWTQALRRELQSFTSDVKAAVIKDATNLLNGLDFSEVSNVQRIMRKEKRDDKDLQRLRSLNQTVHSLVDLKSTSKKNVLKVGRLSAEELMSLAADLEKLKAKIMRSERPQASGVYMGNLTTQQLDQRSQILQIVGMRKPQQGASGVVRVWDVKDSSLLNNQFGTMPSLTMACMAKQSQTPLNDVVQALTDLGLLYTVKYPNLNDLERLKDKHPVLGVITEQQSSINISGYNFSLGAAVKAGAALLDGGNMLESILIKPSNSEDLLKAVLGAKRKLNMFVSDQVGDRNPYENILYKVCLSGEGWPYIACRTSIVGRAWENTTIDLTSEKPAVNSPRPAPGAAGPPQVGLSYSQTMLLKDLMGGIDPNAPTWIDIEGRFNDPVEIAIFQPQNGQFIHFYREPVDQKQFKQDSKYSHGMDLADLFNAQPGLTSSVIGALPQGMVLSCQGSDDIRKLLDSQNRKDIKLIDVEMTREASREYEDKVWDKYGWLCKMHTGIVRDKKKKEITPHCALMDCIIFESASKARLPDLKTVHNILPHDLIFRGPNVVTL
# [5] = Primary qHTS for inhibitors of SARS-S pseudo-typed particle cell entry (AID 1479145); note: nearly all actives have a fitted effect of over 45% in size
# [6] = Primary qHTS for Huh7 cytotoxicity: counterscreen for inhibitors of MERS-S pseudotyped particle cell entry (AID 1479147); conditions: outcome: dose series up to 57.1 µM unless noted
# [7] = Primary qHTS for inhibitors of MERS-S pseudo-typed particle cell entry (AID 1479149); note: nearly all actives have a fitted effect of over 60% in size; note: potency is the fitted concentration of half-maximal effect
# [8] = Cytotoxicity counterscreen for inhibitors of SARS-CoV-2 cell entry (AID 1645845); note: nearly all actives have a fitted effect of over 50% in size
# How it was run: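 After a 15 min room-temperature ATPLite 1step step, luminescence reflected ATP remaining in HEK293-ACE2 cells exposed to compound for 1 h plus 48 h at 37 C, with percent activity set by cell and no-cell controls.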
# [9] = Primary qHTS for Vero E6 cytotoxicity: counterscreen for inhibitors of SARS-S pseudo-typed particle cell entry (AID 1479150); conditions: outcome: dose series up to 57.1 µM unless noted
# [10] = Primary qHTS to identify inhibitors of SARS-CoV-2 cell entry (AID 1645846); conditions: activity change, negative = inhibition: at 57.1 µM (top of the series) unless noted; note: nearly all actives have a fitted effect of over 45% in size
# How it was run: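 Data are normalized to wells receiving SARS-CoV-2-S pseudoparticles and those given bald particles. Entry signal was luciferase luminescence in stable hACE2 Expi293F cells, 48 hr post-infection, after 1 hr compound pretreatment.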
# [11] = VSVG counterscreen qHTS to identify inhibitors of SARS-CoV-2 cell entry (AID 1645847); note: potency is the fitted concentration of half-maximal effect; nearly all actives have a fitted effect of over 65% in size
# How it was run: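 Counterscreen using VSV-G (not spike) pseudotyped MLV particles on ACE2-expressing Expi293F cells after 1 h compound preincubation; infection ran 48 h at 37 °C. Data normalized to VSV-G PP and bald-PP wells.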
# [12] = Validation screen for inhibitors of Lassa infection (AID 463096)
# [13] = Inducers of the Endoplasmic Reticulum Stress Response (ERSR) in human glioma: Validation (AID 504836; active = well fitted curve in the direction sought with a large enough effect; an effect the other way counts as inactive or inconclusive)
# How it was run: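 Stably transfected U87-MG human glioma cells carrying a GRP78-based luminescent sensor were seeded at 1000 cells/well, pin-dosed with compounds and incubated 16 h. Luciferase reagent was then added, and end-point luminescence was read after 10 min at room temperature.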
# [14] = target: Cytochrome P450 3A4 (Homo sapiens) (UniProt P08684); experiment: qHTS Assay for Activators of Cytochrome P450 3A4 (AID 885; active = well fitted curve in the direction sought with a large enough effect; an effect the other way counts as inactive or inconclusive; note: nearly all actives have a fitted effect of over 65% in size)
# Sequence of Cytochrome P450 3A4 (Homo sapiens) (P08684 whole entry, looked up): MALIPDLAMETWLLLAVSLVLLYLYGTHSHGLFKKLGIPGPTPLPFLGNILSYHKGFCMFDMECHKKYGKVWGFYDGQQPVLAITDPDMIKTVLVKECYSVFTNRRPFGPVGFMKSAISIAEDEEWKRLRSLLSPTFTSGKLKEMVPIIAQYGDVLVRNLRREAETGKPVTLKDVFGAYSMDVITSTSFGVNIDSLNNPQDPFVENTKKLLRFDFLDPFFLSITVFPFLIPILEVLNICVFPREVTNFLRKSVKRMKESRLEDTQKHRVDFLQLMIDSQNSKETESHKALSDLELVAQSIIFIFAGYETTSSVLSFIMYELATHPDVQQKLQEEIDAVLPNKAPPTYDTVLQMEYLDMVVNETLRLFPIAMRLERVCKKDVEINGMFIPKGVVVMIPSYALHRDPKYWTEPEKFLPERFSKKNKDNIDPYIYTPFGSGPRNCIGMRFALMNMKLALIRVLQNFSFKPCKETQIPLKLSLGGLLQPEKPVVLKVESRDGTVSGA
# How it was run: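 Activators are scored by enhanced luminescence from CYP3A4 conversion of luciferin-PPXE (25uM, equal to KM) to luciferin, after 60 min at RT with an NADPH-regenerating system.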
# [15] = qHTS Assay for Identification of Small Molecule Antagonists for Thrombopoietin (TPO) Signaling Pathway (AID 918; active = well fitted curve in the direction sought with a large enough effect; an effect the other way counts as inactive or inconclusive; note: potency is the fitted concentration of half-maximal effect; nearly all actives have a fitted effect of over 60% in size); conditions: TPO-dependent cell signaling reporter, antagonist mode
# How it was run: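 Inhibitors of TPO signaling are sought by stimulating IL-3-starved murine Ba/F3 cells (human TPO receptor, Glycoprotein IIb-driven luciferase) with TPO at its EC50 of 26 pM alongside compound. After 24 hrs at 37 C, reporter luminescence is measured.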
# [16] = target: Alpha-galactosidase (Coffea arabica) (UniProt Q42656); experiment: Counterscreen for Glucocerebrosidase Inhibitors: qHTS Assay for Coffee Bean alpha-Galactosidase at pH 4.5 (AID 957; active = well fitted curve in the direction sought with a large enough effect; an effect the other way counts as inactive or inconclusive)
# Sequence of Alpha-galactosidase (Coffea arabica) (Q42656 whole entry, looked up): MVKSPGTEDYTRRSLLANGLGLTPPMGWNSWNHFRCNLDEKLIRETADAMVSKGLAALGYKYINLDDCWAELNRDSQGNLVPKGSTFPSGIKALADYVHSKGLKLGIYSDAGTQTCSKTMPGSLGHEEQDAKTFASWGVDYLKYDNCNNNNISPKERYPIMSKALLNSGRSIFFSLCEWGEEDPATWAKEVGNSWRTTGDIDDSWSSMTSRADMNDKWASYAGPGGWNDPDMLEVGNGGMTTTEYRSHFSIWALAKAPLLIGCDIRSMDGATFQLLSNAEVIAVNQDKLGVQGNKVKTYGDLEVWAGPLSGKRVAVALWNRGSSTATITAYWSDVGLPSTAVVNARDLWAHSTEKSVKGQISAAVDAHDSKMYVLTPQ
# How it was run: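 Enzyme is added first (2 nM final), then compounds titrated from 0.7 nM to 77 uM, then 80 uM 4-methylumbelliferyl alpha-D-galactopyranoside; after 20 min at room temperature a pH 10 NaOH/glycine stop precedes fluorescence reading at 365/440 nm.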
# [17] = target: Alpha-galactosidase (Coffea arabica) (UniProt Q42656); experiment: Counterscreen for Glucocerebrosidase Inhibitors: qHTS Assay for Coffee Bean alpha-Galactosidase at pH 5.9 (AID 998; active = well fitted curve in the direction sought with a large enough effect; an effect the other way counts as inactive or inconclusive)
# How it was run: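 In 50 mM citric acid pH 5.9 with 0.005% Tween-20, coffee bean enzyme hydrolyses 80 uM 4-MU alpha-D-galactopyranoside over 20 min at RT. Activity is normalized to controls; AC50 comes from Hill-modelled concentration-response data.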
# [18] = target: M-phase phosphoprotein 8 (Homo sapiens) (UniProt Q99549); experiment: qHTS Validation Assay for Inhibitors for MPP8 Chromodomain Interactions with Methylated Histone Tails (AID 488949; active = well fitted curve in the direction sought with a large enough effect; an effect the other way counts as inactive or inconclusive;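 note: AlphaScreen signal from MPP8 chromodomain bound to biotinylated H3K9me3 peptide; top concentration of the series differs between compounds; nearly all actives have a fitted effect of over 55% in size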)
# Sequence of M-phase phosphoprotein 8 (Homo sapiens) (Q99549 whole entry, looked up): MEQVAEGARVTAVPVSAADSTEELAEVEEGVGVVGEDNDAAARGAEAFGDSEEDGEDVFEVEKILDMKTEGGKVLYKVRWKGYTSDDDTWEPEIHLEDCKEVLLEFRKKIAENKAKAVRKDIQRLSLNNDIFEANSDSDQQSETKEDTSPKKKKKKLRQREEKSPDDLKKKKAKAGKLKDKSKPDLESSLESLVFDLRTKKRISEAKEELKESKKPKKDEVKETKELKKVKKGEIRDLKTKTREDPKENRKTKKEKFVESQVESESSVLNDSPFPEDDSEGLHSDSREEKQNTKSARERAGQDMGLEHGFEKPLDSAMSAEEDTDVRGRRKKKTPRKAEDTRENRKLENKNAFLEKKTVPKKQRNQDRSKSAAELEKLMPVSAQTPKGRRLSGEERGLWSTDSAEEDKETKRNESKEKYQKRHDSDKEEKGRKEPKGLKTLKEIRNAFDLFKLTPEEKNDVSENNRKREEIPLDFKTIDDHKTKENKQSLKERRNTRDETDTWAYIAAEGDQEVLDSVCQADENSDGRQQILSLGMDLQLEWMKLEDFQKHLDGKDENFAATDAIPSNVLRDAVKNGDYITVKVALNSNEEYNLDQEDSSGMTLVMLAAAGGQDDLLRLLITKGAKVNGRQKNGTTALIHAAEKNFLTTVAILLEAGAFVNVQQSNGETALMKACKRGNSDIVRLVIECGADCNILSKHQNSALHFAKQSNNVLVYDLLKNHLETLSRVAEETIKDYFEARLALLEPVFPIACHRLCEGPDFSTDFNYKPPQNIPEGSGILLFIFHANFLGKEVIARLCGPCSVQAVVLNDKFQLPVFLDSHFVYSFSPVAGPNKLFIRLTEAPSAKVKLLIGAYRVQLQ
# How it was run: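 Disruption of the preformed MPP8–trimethyl-H3K9 peptide complex (both 50 nM, 30 min, RT) is measured after 30 min compound exposure, using AlphaScreen proximity beads; aurintricarboxylic acid titration serves as plate control.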
# [19] = target: Arylsulfatase A (Homo sapiens) (UniProt P15289); experiment: qHTS screen for enhancers of Arylsulfatase A (ASA1): LOPAC Validation Assay (AID 720538; active = well fitted curve in the direction sought with a large enough effect; an effect the other way counts as inactive or inconclusive)
# Sequence of Arylsulfatase A (Homo sapiens) (P15289 whole entry, looked up): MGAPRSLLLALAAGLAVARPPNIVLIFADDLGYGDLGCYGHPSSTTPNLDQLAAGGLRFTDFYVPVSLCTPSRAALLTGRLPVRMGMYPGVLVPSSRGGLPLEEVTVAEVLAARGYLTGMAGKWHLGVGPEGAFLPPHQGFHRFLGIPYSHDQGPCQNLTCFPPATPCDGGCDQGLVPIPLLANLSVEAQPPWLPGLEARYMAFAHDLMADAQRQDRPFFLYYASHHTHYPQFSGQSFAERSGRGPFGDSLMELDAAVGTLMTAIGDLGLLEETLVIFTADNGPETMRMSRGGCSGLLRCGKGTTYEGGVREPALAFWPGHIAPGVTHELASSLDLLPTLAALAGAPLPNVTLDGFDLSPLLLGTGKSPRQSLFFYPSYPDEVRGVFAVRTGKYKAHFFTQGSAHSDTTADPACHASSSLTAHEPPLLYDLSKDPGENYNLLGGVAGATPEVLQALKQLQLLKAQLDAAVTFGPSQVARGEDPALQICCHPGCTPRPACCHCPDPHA
# How it was run: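 First, ASA-I179S fibroblasts from an MLD patient adhered for 6 hrs. Next, compounds were added for 48h. Then pNCS substrate (0.5mM final) with lysis buffer reacted 14h at room temperature before NaOH stop and fluorescence measurement.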
smiles,measurement,setting,value
COc1ccc(CC2c3cc(OC)c(OC)cc3CC[N+]2(C)CCC(=O)OCCCCCOC(=O)CC[N+]2(C)CCc3cc(OC)c(OC)cc3C2Cc2ccc(OC)c(OC)c2)cc1OC (stereo not given),"activity change, negative = inhibition",[1],-1.71% [at 11.5 µM] (inactive)
same,"activity change, negative = reduced viability",[2],-21.5% [at 11.5 µM] (inactive)
same,"activity change, negative = lower viability",[3],2.32% [at 11.5 µM] (inactive)
same,"activity change, negative = inhibition",[4],-0.768% [at 11.5 µM] (inactive)
same,Potency,[5],inactive
same,outcome,[6],inactive
same,Potency,[7],inactive
same,Potency,[8],inactive
CC(C)[N+]1(C)[C@@H]2CC[C@H]1CC(OC(=O)C(CO)c1ccccc1)C2 (stereo not given in full),Potency,[1],inactive
same,Potency,[2],inactive
same,Potency,[3],inactive
same,Potency,[4],inactive
same,Potency,[5],inactive
same,outcome,[6],inactive
same,Potency,[7],inactive
same,outcome,[9],inactive
same,Potency,[8],inactive
same,"activity change, negative = inhibition",[10],2.78%
O=C1c2c(O)cccc2[C@@H]([C@@H]2O[C@H](CO)[C@@H](O)[C@H](O)[C@H]2O)c2cc(CO)cc(O)c21,Potency,[1],inactive
same,Potency,[2],inactive
same,Potency,[3],inactive
same,Potency,[4],inactive
same,outcome,[6],inactive
same,Potency,[7],inactive
same,outcome,[9],inactive
same,Potency,[8],inactive
same,"activity change, negative = inhibition",[10],-0.84%
O=C(O)CCC=CCC[C@@H]1[C@H](N2CCCCC2)[C@@H](O)C[C@@H]1OCc1ccc(-c2ccccc2)cc1,Potency,[1],inactive
same,Potency,[2],inactive
same,Potency,[3],inactive
same,Potency,[4],inactive
same,outcome,[6],inactive
same,Potency,[7],inactive
same,outcome,[9],inactive
same,Potency,[8],inactive
Cc1c(-c2ccc(O)cc2)n(Cc2ccc(OCCN3CCCCCC3)cc2)c2ccc(O)cc12,Potency,[1],inactive
same,Potency,[2],inactive
same,Potency,[3],inactive
same,Potency,[4],inactive
same,Potency,[7],10 µM (active)
same,outcome,[9],inactive
same,Potency,[8],inactive
same,Potency,[11],27.1 µM (active)
CCc1cc2c(cc1N1CCC(N3CCOCC3)CC1)C(C)(C)c1[nH]c3cc(C#N)ccc3c1C2=O,Potency,[1],inactive
same,Potency,[2],inactive
same,Potency,[3],inactive
same,Potency,[4],inactive
same,outcome,[6],inactive
same,Potency,[7],inactive
same,outcome,[9],inactive
same,Potency,[8],inactive
same,Potency,[10],inactive
same,"activity change, negative = inhibition",[10],-34.9% [at 27.1 µM]
CN(C)CCC(c1ccc(Br)cc1)c1ccccn1 (stereo not given),Potency,[12],inactive
same,outcome,[13],inactive
same,Potency,[1],inactive
same,Potency,[2],inactive
same,Potency,[3],inactive
same,Potency,[4],inactive
same,outcome,[6],inactive
same,Potency,[7],inactive
same,outcome,[9],inactive
same,Potency,[8],inactive
CC(C)COC(=O)OCN1C(=O)CN(CCN2CC(=O)N(COC(=O)OCC(C)C)C(=O)C2)CC1=O,Potency,[14],inactive
same,Potency,[15],0.251 µM (active)
same,outcome,[16],inactive
same,outcome,[17],inactive
same,Potency,[12],inactive
same,Potency,[18],inactive
same,outcome,[13],inactive
same,Potency,[19],inactive
same,Potency,[1],inactive
same,Potency,[2],inactive
same,Potency,[3],inactive
same,Potency,[4],inactive
same,outcome,[6],inactive
same,Potency,[7],inactive
same,outcome,[9],inactive
same,Potency,[8],inactive
same,"activity change, negative = inhibition",[10],-21.8%
Cc1ccc(NC(=O)C2(c3ccc4c(c3)OC(F)(F)O4)CC2)nc1-c1cccc(C(=O)O)c1,Potency,[1],0.0385 µM (active)
same,Potency,[2],0.0432 µM (active)
same,Potency,[3],0.0685 µM (active)
same,Potency,[4],0.0217 µM (active)
same,outcome,[6],inactive
same,Potency,[7],inactive
same,outcome,[9],inactive
same,Potency,[8],inactive
same,Potency,[10],inactive
same,"activity change, negative = inhibition",[10],-24.6%
CO[C@@H]1[C@H](OC(=O)/C=C/C=C/C=C/C=C/C(=O)O)CC[C@]2(CO2)[C@H]1[C@@]1(C)O[C@@H]1CC=C(C)C,Potency,[1],inactive
same,Potency,[2],inactive
same,Potency,[3],inactive
same,Potency,[4],inactive
same,outcome,[6],inactive
same,Potency,[7],inactive
same,outcome,[9],inactive
same,Potency,[8],inactive
NC(N)=NCc1cccc(I)c1,outcome,[16],inactive
same,outcome,[17],inactive
same,Potency,[12],inactive
same,outcome,[13],inactive
same,Potency,[1],inactive
same,Potency,[2],inactive
same,Potency,[3],inactive
same,Potency,[4],inactive
same,outcome,[6],inactive
same,Potency,[7],inactive
same,outcome,[9],inactive
same,Potency,[8],inactive
